Measurements published in the supplement of paper PMC12067926.
Values without a mark were called inactive.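 Rule for the calls: active = growth AUC significantly below the DMSO wells by Dunnett test; inactive = the rest.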

Key:
Test in all cases: relative growth (AUC of 72 h growth curve relative to DMSO control, dAUC) (ratio); higher = more growth (less inhibition), active = hit call of the paper
Conditions in all cases: 20 µM
[1] = tested on: Aeromonas 1 (Aeromonas sp. AE235)
Procedure, shortened: (§1)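 Whole sediment communities and bacterial isolates from Icelandic stream sediments and Silwood Park soil were brought to carrying capacity in Luria–Bertani medium. They were then diluted 1:100 into 96-well plates with each chemical at 20 µM in 1% DMSO, and A600 was recorded every hour for 72 h. The area under each growth curve, integrated by spline, was averaged across three biological replicates. This figure, divided by the mean of the DMSO controls, gives relative growth (dAUC).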

[2] = tested on: Aeromonas 2 (Aeromonas sobria)
Procedure, shortened: as §1

[3] = tested on: Aeromonas 3 (Aeromonas popoffii)
Procedure, shortened: as §1

[4] = tested on: Argrobacterium 1 (Agrobacterium sp.)
Procedure, shortened: as §1

[5] = tested on: Arthrobacter 1 (Arthrobacter humicola)
Procedure, shortened: as §1

[6] = tested on: Arthrobacter 2 (Arthrobacter humicola)
Procedure, shortened: as §1

[7] = tested on: Arthrobacter 3 (Arthrobacter sp.)
Procedure, shortened: as §1

Community 10 = tested on: Community 10
Procedure, shortened: as §1

Community 4 = tested on: Community 4
Procedure, shortened: as §1

Community 6 = tested on: Community 6
Procedure, shortened: as §1

Community 7 = tested on: Community 7
Procedure, shortened: as §1

Community 8 = tested on: Community 8
Procedure, shortened: as §1

Community 9 = tested on: Community 9
Procedure, shortened: as §1

[8] = tested on: Flavobacterium 1 (Flavobacterium glaciei)
Procedure, shortened: as §1

[9] = tested on: Flavobacterium 2 (Flavobacterium succinicans)
Procedure, shortened: as §1

[10] = tested on: Hymenobacter 1 (Hymenobacter glaciei)
Procedure, shortened: as §1

[11] = tested on: Microbacterium 1 (Microbacterium arborescens)
Procedure, shortened: as §1

[12] = tested on: Neobacillus 1 (Neobacillus soli)
Procedure, shortened: as §1

[13] = tested on: Oryzobacter 1 (Oryzobacter terrae)
Procedure, shortened: as §1

[14] = tested on: Paenibacillus 1 (Paenibacillus castaneae)
Procedure, shortened: as §1

SMILES	relative growth [1]	relative growth [2]	relative growth [3]	relative growth [4]	relative growth [5]	relative growth [6]	relative growth [7]	relative growth (Community 10)	relative growth (Community 4)	relative growth (Community 6)	relative growth (Community 7)	relative growth (Community 8)	relative growth (Community 9)	relative growth [8]	relative growth [9]	relative growth [10]	relative growth [11]	relative growth [12]	relative growth [13]	relative growth [14]
COc1ncc(F)c2nc(S(=O)(=O)Nc3c(F)cccc3F)nn12	1.06	1.02	1.07	0.953	1.03	1.11	1.03	1.04	1.05	1.05	0.948	1.04	1.11	1.03	1.06	1.06	1.03	1.04	1	1.06
COC(=O)NC(=S)Nc1ccccc1NC(=S)NC(=O)OC	0.978	0.978	0.998	1.02	0.923	0.973	1.07	0.99	0.943	0.97	1.03	0.993	1.05	1.08	0.993	0.952	1	1.01	0.947	0.934
ClC1C(Cl)C(Cl)C(Cl)C(Cl)C1Cl (stereo not given)	1.02	0.964	0.994	1	1.04	0.837	0.909	0.844	0.976	0.931	1.03	0.993	0.963	0.862	0.932	0.999	1.01	0.941	1.13	0.961
COC(=O)N(OC)c1ccccc1COc1ccn(-c2ccc(Cl)cc2)n1	1.04	0.927	0.979	1.04	1.16	1.02	0.903	0.903	0.941	1.03	1.11	1.04	1.09	0.969	0.979	1.08	0.98	1.03	1.17	0.944
O=C(O)c1nc(Cl)ccc1Cl	0.95	0.943	0.997	0.946	1.03	0.895	0.963	0.892	0.903	0.972	1.17	0.994	0.937	1.04	0.962	0.835	0.977	0.968	0.889	0.973
CC1(C)CON(Cc2ccccc2Cl)C1=O	0.978	0.966	1.01	1	0.963	0.879	1.08	0.791	0.973	0.946	1.08	1.04	1.02	1.02	0.941	0.974	1	0.965	1.13	0.973
CC1(C)[C@H](C(=O)O[C@H](C#N)c2cccc(Oc3ccccc3)c2)[C@@H]1C=C(Br)Br	1.05	1.04	1.09	1.09	1.16	0.949	0.946	0.964	1.01	1.06	1.07	1.06	1.05	1.08	1.02	1.06	1.03	1.1	1.08	0.958
Clc1ccc(C(c2ccc(Cl)cc2)C(Cl)(Cl)Cl)cc1	0.999	0.972	0.973	1.02	0.353 (active)	0.211 (active)	0.316 (active)	0.832	0.976	0.983	1.11	0.997	1.03	0.767	0.979	0.976	0.973	1.1	1.06	0.913
CNC(=O)c1cc(Cl)cc(C)c1NC(=O)c1cc(Br)nn1-c1ncccc1Cl	1.01	1.05	1.03	0.963	1.08	0.758	1.02	1.14	1.09	1.07	1.02	1.04	1.09	1	1.03	1.13	0.975	1.04	0.99	1.09
COP(=O)(OC)OC=C(Cl)Cl	0.937	0.977	0.972	0.977	0.856	0.86	0.916	1.04	0.961	0.961	1.09	0.997	0.964	1.01	0.965	0.909	0.975	0.893	0.94	0.984
COCc1cnc(C2=NC(C)(C(C)C)C(=O)N2)c(C(=O)O)c1 (stereo not given)	0.932	0.973	1	1	0.954	1.01	0.931	0.96	0.84	0.937	1.14	0.983	0.959	0.978	1	1.02	1.02	0.961	1.05	0.966
C[N+](C)(C)CCCl	0.996	0.944	0.977	1.01	1.05	1	0.987	0.819	0.978	0.92	0.749	0.988	1.01	1.09	0.996	0.977	0.994	0.993	1.05	0.97
N#C/N=C1\SCCN1Cc1ccc(Cl)nc1	0.998	1	1	0.984	1.1	1.11	1.06	1.02	1.04	1.05	0.846	1.07	1.09	1.1	1.04	1.21	1.03	1.07	1.02	1.05
CCCCC(C#N)(Cn1cncn1)c1ccc(Cl)cc1 (stereo not given)	0.946	0.901	0.979	1.07	0.975	0.849	0.841	0.956	0.921	0.931	0.991	0.904	0.937	0.856	0.885	0.912	0.925	0.942	1.12	0.97
COP(N)(=O)SC (stereo not given)	0.996	1	0.972	1.14	0.92	0.0085 (active)	0.137 (active)	0.803	0.808	0.626 (active)	1.34	0.924	0.575 (active)	0.117 (active)	0.952	1.01	0.992	0.856	1.03	0.194 (active)
O=C(O)CNCP(=O)(O)O	0.998	1	1.03	1.01	0.952	1.04	1.04	0.952	1.03	1.07	1.06	1.04	1.04	0.964	1.02	1.11	1.05	1.04	1.02	0.969
CNC(=O)Oc1cccc2ccccc12	0.941	0.918	0.921	1.09	0.924	1.07	1.14	0.847	0.976	1.01	0.845	1.06	0.967	1.09	1.01	1.03	1.02	1.04	0.972	1

SMILES	relative growth [1]	relative growth [2]	relative growth [3]	relative growth [4]	relative growth [5]	relative growth [6]	relative growth [7]	relative growth (Community 10)	relative growth (Community 4)	relative growth (Community 6)	relative growth (Community 7)	relative growth (Community 8)	relative growth (Community 9)	relative growth [8]	relative growth [9]	relative growth [10]	relative growth [11]	relative growth [12]	relative growth [13]	relative growth [14]
Cc1cccc2sc3nncn3c12	0.985	0.988	1	0.915	0.993	0.932	1.01	0.867	0.917	0.96	1.05	1.01	0.899	1.01	0.95	0.996	1.05	0.969	1.05	0.943
CS(=O)(=O)c1ccc(C(=O)C2C(=O)CCCC2=O)c([N+](=O)[O-])c1	0.965	1	0.97	0.959	1	1.07	1.02	1.02	1.06	1.04	0.957	1.06	1.04	1.07	1.04	1.07	1.04	1.04	1.01	1.03
N#Cc1sc2c(=O)c3ccccc3c(=O)c=2sc1C#N	0.852	0.905	1.07	1.09	0.649 (active)	0.193 (active)	0.557 (active)	1.16	1.12	1.12	1.06	1.06	1.09	0.359 (active)	1.05	0.709	0.965	1	0.898	0.928
Oc1ccccc1-c1ccccc1	1.01	0.967	1.01	0.914	0.929	0.866	0.964	0.954	0.851	0.973	1.12	0.988	0.974	0.75	0.946	0.951	1.04	0.9	1.12	0.888
N#Cc1cc(Br)c(O)c(Br)c1	0.985	0.899	1.01	1.03	0.984	0.827	1.02	0.931	1.08	1.05	1.07	1.05	1.08	1.02	0.951	0.861	1.05	0.842	0.742 (active)	1.16
CC1=NNC(=O)N(/N=C/c2cccnc2)C1	1.04	1.04	1.04	0.954	1.13	1.13	1.05	0.983	1.1	1.14	0.897	0.918	1.2	1.04	1.05	1.12	1	1.16	1.01	1.06
O=C(Nc1ccccc1-c1ccc(Cl)cc1)c1cccnc1Cl	1.02	0.995	1.04	0.962	0.891	1.01	0.869	1.05	1.01	1.01	1	1.03	0.999	1.04	1	1.11	1.01	1.06	0.99	1.02
O=[N+]([O-])c1cc(C(F)(F)F)c(Cl)c([N+](=O)[O-])c1Nc1ncc(C(F)(F)F)cc1Cl	1.04	0.00203 (active)	0.00448 (active)	0.0123 (active)	0.035 (active)	0.0116 (active)	0.0138 (active)	0.534 (active)	0.614 (active)	0.498 (active)	0.794	0.921	0.34 (active)	0.0154 (active)	0.00437 (active)	0.0968 (active)	0.928	0.169 (active)	0.00855 (active)	0.00404 (active)
CCc1cccc(C)c1N(C(=O)CCl)[C@@H](C)COC	1.01	0.962	0.992	1	1.08	0.89	1.02	0.929	1.01	0.968	1.12	1.05	0.948	0.984	0.967	1.04	1.04	0.981	1.06	0.974
CSc1nc(NC(C)C)nc(NC(C)C)n1	0.966	0.971	0.983	1.03	1.03	0.956	1.07	0.857	0.933	0.922	1.02	0.97	0.97	1.02	0.946	0.914	1.02	0.987	0.978	0.877
COP(=O)(NC(C)=O)SC (stereo not given)	1.02	0.995	0.998	1.03	0.984	0.906	1.05	0.781	1.01	0.892	0.831	0.99	1.03	1.06	0.982	1	1.01	1.01	1.04	0.959
CSc1nnc(C(C)(C)C)c(=O)n1N	0.969	1.01	1.04	0.991	0.948	1.06	0.961	1.03	1.08	1.02	1	1.04	1.05	1.03	1.02	1.04	1	1.02	1.03	1.02
Cc1cc(C)c(C2=C(OC(=O)CC(C)(C)C)C3(CCCC3)OC2=O)c(C)c1	1.09	0.978	1.05	1.11	0.927	0.864	0.789	0.848	1.19	0.917	0.932	1.08	1.03	0.346 (active)	0.981	0.896	1.02	1.01	1.16	0.994
CCSC(C)CC1CC(=O)C(/C(CC)=N/OC/C=C/Cl)=C(O)C1 (mixture of isomers)	0.981	0.969	0.986	1.01	0.93	0.987	0.986	0.965	1.09	1.01	1.02	1	1.12	1	0.981	0.951	1.03	1.05	1.03	0.995
COC(=O)N(C(=O)N1CO[C@@]2(C(=O)OC)Cc3cc(Cl)ccc3C2=N1)c1ccc(OC(F)(F)F)cc1	0.96	0.963	0.971	1.03	1	0.972	1.02	0.878	1.03	0.974	1.01	1.02	1.01	1.1	0.979	1.05	1.04	1.03	1.09	0.948
Cc1nnc(-c2ccccc2)c(=O)n1N	0.991	0.975	0.993	1.03	0.986	0.946	1.04	0.899	0.882	0.909	1.12	0.974	0.918	0.963	0.956	0.868	1.01	0.937	1.12	0.905
